According to the supplement of paper PMC11624193, “Coupling cellular drug-target engagement to downstream pharmacology with CeTEAM” (Nature Communications, 2024):
A number with no mark means an inactive call.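 The calls were made as follows: active = log2 fold change beyond 2 SD from the library mean after excluding viability outliers; inactive = within 2 SD.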

These compounds were tested against PARP1 L713F-nLuc biosensor (HCT116) (UniProt P09874) (assay: PARP1 L713F-nLuc/akaLuc ratio relative to DMSO control (biosensor stabilization) (fold change); higher = more PARP1 biosensor stabilization (target engagement / stabilizer), active = hit call of the paper). Details: stock concentration (mM; final µM = stock mM x 1): 10; 24 h.
Sequence of PARP1 L713F-nLuc biosensor (HCT116) (P09874 whole entry L713F, looked up): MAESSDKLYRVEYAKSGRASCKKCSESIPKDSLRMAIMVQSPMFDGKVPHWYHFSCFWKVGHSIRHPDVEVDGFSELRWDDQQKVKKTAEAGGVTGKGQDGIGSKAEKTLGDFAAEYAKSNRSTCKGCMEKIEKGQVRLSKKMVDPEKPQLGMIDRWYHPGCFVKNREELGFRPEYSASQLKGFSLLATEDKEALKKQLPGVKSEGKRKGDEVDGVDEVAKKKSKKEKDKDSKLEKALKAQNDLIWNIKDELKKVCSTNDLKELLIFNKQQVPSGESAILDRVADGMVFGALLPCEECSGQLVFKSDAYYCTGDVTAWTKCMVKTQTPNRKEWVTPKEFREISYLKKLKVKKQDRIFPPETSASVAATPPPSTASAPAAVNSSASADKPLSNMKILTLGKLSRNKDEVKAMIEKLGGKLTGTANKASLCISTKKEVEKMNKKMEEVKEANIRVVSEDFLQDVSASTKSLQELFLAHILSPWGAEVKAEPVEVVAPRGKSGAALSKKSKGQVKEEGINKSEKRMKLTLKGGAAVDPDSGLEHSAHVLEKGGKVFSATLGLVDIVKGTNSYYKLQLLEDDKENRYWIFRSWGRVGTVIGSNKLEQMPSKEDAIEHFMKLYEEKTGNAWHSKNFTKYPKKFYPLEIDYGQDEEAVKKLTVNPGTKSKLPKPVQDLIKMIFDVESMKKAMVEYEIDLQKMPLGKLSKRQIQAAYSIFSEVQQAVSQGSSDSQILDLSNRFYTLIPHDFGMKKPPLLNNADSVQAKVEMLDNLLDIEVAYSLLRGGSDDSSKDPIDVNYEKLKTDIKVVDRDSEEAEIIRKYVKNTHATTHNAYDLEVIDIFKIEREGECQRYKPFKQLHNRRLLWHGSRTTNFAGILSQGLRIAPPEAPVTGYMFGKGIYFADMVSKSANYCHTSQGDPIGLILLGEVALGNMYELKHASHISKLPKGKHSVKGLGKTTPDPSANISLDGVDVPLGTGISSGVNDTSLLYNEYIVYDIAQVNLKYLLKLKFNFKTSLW

SMILES	PARP1 L713F-nLuc/akaLuc ratio
O=C(/C=C\n1cnc(-c2cc(C(F)(F)F)cc(C(F)(F)F)c2)n1)NNc1cnccn1 [Selinexor (KPT-330)]	0.434
Cc1[nH]nc(C(F)(F)F)c1Cc1sc2c(c1C(=O)N1C[C@](C)(O)CO1)c(=O)n(C)c(=O)n2C(C)C	0.93
CNC(=O)CN1CCC(Oc2cc3c(Nc4cccc(Cl)c4F)ncnc3cc2OC)CC1 [Sapitinib (AZD8931)]	0.797
CC(=O)Nc1cccc(-n2c(=O)n(C3CC3)c(=O)c3c(Nc4ccc(I)cc4F)n(C)c(=O)c(C)c32)c1	0.502
NC(=O)c1cccc2[nH]c(-c3ccc(C4CCCN4)cc3F)nc12 (configuration not stated)	4.24 (active)
CCOc1cccc2c1N[C@@H](c1ccc(C(=O)O)cc1)[C@H]1CC=C[C@@H]21 [LIN28 inhibitor LI71]	0.616
NC(=O)/C(=C/n1cnc(-c2cc(C(F)(F)F)cc(C(F)(F)F)c2)n1)c1cncnc1 [Eltanexor (KPT-8602)]	0.767
O=C(c1ccc(F)c(F)c1Nc1ccc(I)cc1F)N1CC(O)([C@@H]2CCCCN2)C1 [Cobimetinib (GDC-0973, RG7420)]	0.687
Cc1cc(C(C)Nc2ccccc2)c2nc(N3CCOCC3)cc(=O)n2c1 (configuration not stated)	0.773
CS(=O)(=O)c1ccc(C(=O)Nc2ccc(Cl)c(-c3ccccn3)c2)c(Cl)c1 [Vismodegib (GDC-0449)]	1.11
N[C@H]1C[C@@H]1c1ccc(-c2cccc(O)c2)cc1	0.692
Cc1nn2c([nH]c(=O)c3cccnc32)c1C#N	0.851
Nc1nc(=O)n([C@H]2C[C@H](O)[C@@H](CO)O2)cc1F [5-Fluoro-2'-deoxycytidine]	0.559
O=C(O)c1cccc(CN2C(=O)/C(=C(\c3ccccc3)c3ccc(Cl)cc3)c3ccccc32)c1	1.18
CO[C@H]1C[C@@H]2CC[C@@H](C)[C@@](O)(O2)C(=O)C(=O)N2CCCC[C@H]2C(=O)O[C@H]([C@H](C)C[C@@H]2CC[C@@H](OC(=O)C(C)(CO)CO)[C@H](OC)C2)CC(=O)[C@H](C)/C=C(\C)[C@@H](O)[C@@H](OC)C(=O)[C@H](C)C[C@H](C)/C=C/C=C/C=C/1C	0.565
Cc1cc(C)nc(SCC(=O)Nc2ncc(Cc3cccc4ccccc34)s2)n1	0.926
O=C(Nc1cccc(Cl)c1)Nc1ncc(CCNc2ncnc3ccsc23)s1 [SNS-314 (mesylate)]	1.11
CC(C)(Oc1ccc(Cl)cc1)C(=O)Nc1ccc(OCc2ccc(C#N)cc2)cc1 [AMPK activator 4]	1.2
COCCCc1sc(-c2ccccc2)nc1C(=O)Nc1ccccc1-c1nc2cc(CN3CCCC3)cnc2s1 [Sirtuin modulator 1]	0.737
Cn1cnc2c(F)c(Nc3ccc(Br)cc3Cl)c(C(=O)NOCCO)cc21 [Selumetinib (AZD6244)]	0.465
CNC(=O)c1ccc(C)c(-n2c(C)cc(OCc3ccc(F)cc3F)c(Br)c2=O)c1	0.728
C=CC(=O)Nc1cccc(Oc2nc(Nc3ccc(N4CCN(C)CC4)cc3)nc3ccsc23)c1	1.03
N#CC[C@H](C1CCCC1)n1cc(-c2ncnc3[nH]ccc23)cn1 [Ruxolitinib (S enantiomer)]	1.63
CC1=C2C(=O)O[C@@H](c3ccoc3)[C@]2(C)CCC1 [Fraxinellone]	0.831
NC(=O)c1cccc2cn(-c3ccc([C@@H]4CCCNC4)cc3)nc12 [Niraparib]	4.32 (active)
N#CCNC(=O)c1ccc(-c2ccnc(Nc3ccc(N4CCOCC4)cc3)n2)cc1 [Momelotinib]	0.661
NC[C@@](O)(c1ccc(Cl)cc1)c1ccc(-c2cn[nH]c2)cc1	0.809
